ID4 SMM – binds human ID4 protein on microarray; P47928; small molecule microarray, Flag-ID4 binding, fluorescence F/B; calls only; 1.2% of 31,000 active; call rule not given here;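 further: a binder raises fluorescence above local background on the spot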
Target sequence (P47928 whole entry, looked up): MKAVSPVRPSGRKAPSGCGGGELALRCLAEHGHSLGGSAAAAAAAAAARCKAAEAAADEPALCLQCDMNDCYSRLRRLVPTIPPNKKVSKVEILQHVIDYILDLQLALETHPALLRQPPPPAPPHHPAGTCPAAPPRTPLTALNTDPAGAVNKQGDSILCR
STK33 kin inh – blocks human STK33 kinase activity; ADP-Glo luminescence, MBP substrate; 0.44% of 27,000 active; Q9BYT3; inhibition, % at 12.5 µM; in the data active means inhibition above about 20%; inconclusive means no clear call, values can overlap the other calls
Target sequence (Q9BYT3 whole entry, looked up): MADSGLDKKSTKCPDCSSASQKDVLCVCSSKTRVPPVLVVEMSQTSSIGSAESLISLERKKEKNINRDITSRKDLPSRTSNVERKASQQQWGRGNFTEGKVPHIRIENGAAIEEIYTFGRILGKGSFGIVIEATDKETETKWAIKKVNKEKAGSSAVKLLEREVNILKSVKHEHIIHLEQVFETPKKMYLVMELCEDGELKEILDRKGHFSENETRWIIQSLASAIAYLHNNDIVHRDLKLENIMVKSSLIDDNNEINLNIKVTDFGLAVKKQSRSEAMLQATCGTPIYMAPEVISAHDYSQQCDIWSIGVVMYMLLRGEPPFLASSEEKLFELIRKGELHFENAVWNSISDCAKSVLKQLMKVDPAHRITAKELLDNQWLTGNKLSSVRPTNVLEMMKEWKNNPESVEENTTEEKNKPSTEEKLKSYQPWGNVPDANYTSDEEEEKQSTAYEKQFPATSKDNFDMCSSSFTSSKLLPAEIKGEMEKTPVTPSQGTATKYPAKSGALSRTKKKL
p53 PUMA act – re-activators of the mutant p53 pathway. SW480 PUMA-promoter luciferase, p53 mutant reactivation. activation, % at 9.98 µM. 1.5% of 28,000 active. AID 624151; in the data active means activation above about 52%; inconclusive means no clear call, values can overlap the other calls
Of the large screens only hits and unclear results are named; the others gave an inactive call. In the library only some 2% were active in any assay of this set; here they are far more common.

COc1cc2c(cc1NC(=O)CSc1nnnn1C)oc1ccccc12	p53 PUMA act 147
CNC[C@@H]1Oc2ccc(NS(=O)(=O)c3ccccc3)cc2CC(=O)N([C@@H](C)CO)C[C@H]1C	ID4 SMM active (no result: STK33 kin inh)
Cc1noc(C)c1NC(=O)N(C)C[C@@H]1OCCCC[C@@H](C)Oc2ccc(NS(=O)(=O)c3cccs3)cc2C(=O)N([C@H](C)CO)C[C@H]1C	ID4 SMM active (no result: STK33 kin inh)
COc1ccc(NC(=O)Nc2cccc3c2O[C@@H](CN(C)S(=O)(=O)c2ccc(Cl)cc2)[C@@H](C)CN([C@@H](C)CO)C3=O)cc1	none (no result: STK33 kin inh)
Cc1nc(SCC(=O)Nc2cccc(C(=O)O)c2)[nH]c(=O)c1C	none
Cc1ccc(NC(=O)CSc2n[nH]c(-c3ccccc3Cl)n2)cc1C	none
Cc1ccc(S(=O)(=O)N2CCN(Cc3cccc(OCCO)c3)CC2)cc1	ID4 SMM active (no result: p53 PUMA act)
O=C(COc1ccc([N+](=O)[O-])cc1)Nc1cccc(O)c1	p53 PUMA act 117.1
COc1ccc(S(=O)(=O)N[C@@H]2CCCN(Cc3ccc(OCCO)cc3)C2)cc1	none (no result: p53 PUMA act)
C[C@H]1CC[C@@H]2[C@@H](C(=O)c3c(O)c([C@]4(O)CC[C@@H](O)[C@H]5O[C@H]54)c[nH]c3=O)[C@@H](C)C=C[C@H]2C1	none (no result: ID4 SMM, p53 PUMA act)
C[C@@H]1CN([C@@H](C)CO)C(=O)Cc2cc(NS(=O)(=O)c3ccccc3)ccc2O[C@H]1CN(C)C(=O)Nc1ccccc1	ID4 SMM active (no result: STK33 kin inh)
COC(=O)c1cc(OC)c(OC)cc1NC(=O)CN1CCCCC1	none
O=C(CC1c2ccccc2Oc2ccccc21)NCCOc1ccccc1Cl	none (no result: STK33 kin inh)
Cc1cc(C)c(C)c(Oc2coc3cc(OC(=O)CCN4C(=O)c5ccccc5C4=O)ccc3c2=O)c1	none
COc1cc2ncnc(Nc3cccc(Br)c3)c2cc1OC	none (no result: ID4 SMM)
Cn1c(SCC(=O)NCCO)nc2ccccc2c1=O	none
C=C(C)C(O)C(O)c1c(OC)ccc2ccc(=O)oc12 (stereo not drawn)	none
CNC[C@@H]1Oc2ccc(NC(=O)Cc3cn(C)c4ccccc34)cc2CC(=O)N([C@H](C)CO)C[C@@H]1C	none
Cc1ccc(C(=O)NCCNc2ccccc2[N+](=O)[O-])cc1	none
O=C(CSC1CC(=O)N(c2ccc(I)cc2)C1=O)Nc1cccc(F)c1 (stereo not drawn)	none
c1ccc2c(c1)[nH]c1nc(SCCN3CCCCC3)nnc12	none
COc1ccc(NC(=O)CN(c2ccccc2Br)S(C)(=O)=O)cc1OC	none
COc1cc([N+](=O)[O-])ccc1NC(=O)CN(C)S(=O)(=O)c1ccc2ccccc2c1	none
COc1cc(/C=C/C(=O)CC(=O)/C=C/c2ccc(O)c(OC)c2)ccc1O	STK33 kin inh 117.1 (no result: p53 PUMA act)
CN/C(=C/[N+](=O)[O-])NCCSCc1csc(CN(C)C)n1	ID4 SMM active
C=C1CCC2(C(=O)O)CCC3(C)C(=CCC4C5(C)C[C@@H](O)[C@H](O)C(C)(CO)C5CCC43C)C2C1C (stereo partly drawn)	none (no result: ID4 SMM)
CCC(=O)N1C(CC(=O)Nc2ccc(F)cc2)C(=O)NC2CCCCC21 (stereo not drawn)	none (no result: ID4 SMM, p53 PUMA act)
O=P(CCNCc1cccnc1)(c1ccccc1)c1ccccc1	ID4 SMM active (no result: STK33 kin inh)
Cc1ccc(-c2nc(SCC(=O)Nc3cc(C)c(C)cc3Br)n[nH]2)cc1	none
COC(=O)CNC(=O)c1cn(-c2ccccc2)nc1-c1ccc(OC)cc1	none
COc1ccc2ncc3c(c2c1)-c1cc(Cl)ccc1OC3	p53 PUMA act 69 (no result: STK33 kin inh)
CC1=CC(CC2(C)OC2COc2c3occc3cc3ccc(=O)oc23)OC1=O (stereo not drawn)	none (no result: p53 PUMA act)
CC1CCc2c(sc(NC(=O)c3nc4ncccn4n3)c2C(N)=O)C1 (stereo not drawn)	p53 PUMA act 58.5
C[C@H]1CN([C@@H](C)CO)C(=O)Cc2cc(NC(=O)Cn3cnnn3)ccc2O[C@@H]1CN(C)C(=O)Nc1ccccc1	none
COc1ccc(N(CC(=O)Nc2cccc(Cl)c2Cl)S(C)(=O)=O)cc1OC	none
CC(Oc1ccccc1F)C(=O)Nc1ccccc1[N+](=O)[O-] (stereo not drawn)	p53 PUMA act 57
Cc1ccc(-c2noc(CSc3nc(C)cc(C)n3)n2)cc1	p53 PUMA act 63.3
C#Cc1cccc(Nc2ncnc3cc(OC)c(OC)cc23)c1	STK33 kin inh 23.0
CC1=CC(=O)OC1(O)CCC(C)CC(=O)O (stereo not drawn)	none
CNC[C@@H]1Oc2ccc(NC(=O)Nc3c(C)noc3C)cc2CC(=O)N([C@@H](C)CO)C[C@@H]1C	none
C/S(=N\S(=O)(=O)c1cccc2nsnc12)c1ncc(Cl)cc1C(F)(F)F (stereo not drawn)	none (no result: STK33 kin inh)
C[C@@H]1CN([C@@H](C)CO)C(=O)Cc2cc(NC(=O)Cc3ccccc3)ccc2O[C@H]1CN(C)C(=O)Nc1ccccc1	ID4 SMM active (no result: STK33 kin inh)
O=C(O)CCc1nn2c3ccccc3n(CCN3CCCCC3)c2nc1=O	ID4 SMM active
O=S(=O)(c1cccc2cccnc12)N1CCN(Cc2ccc(OCCO)cc2)CC1	ID4 SMM active (no result: p53 PUMA act)
CCc1ccc2oc(-c3cc(NC(=O)COc4ccc(OC)cc4)ccc3Cl)nc2c1	none
COc1cc2c(cc1NC(=O)CSc1ccccn1)oc1ccccc12	none
Cc1cc(Oc2ccccc2)nc(SCC(=O)Nc2ccc(Cl)cc2Cl)n1	none
C=CCn1c(-c2cccs2)nc(-c2ccccc2)c1-c1ccccc1	none (no result: ID4 SMM, p53 PUMA act)
COc1cc(O)c(C(=O)/C=C/c2ccc(OC)c(OC)c2)c(OC)c1	none
C[C@@H]1CN([C@H](C)CO)C(=O)Cc2cc(NS(=O)(=O)c3ccccc3)ccc2O[C@H]1CN(C)C(=O)Nc1ccccc1	none
CCCC(=O)Nc1ccc2c(c1)OC[C@@H](C)N(CCc1ccccc1)C[C@@H](C)[C@H](OC)CN(C)C2=O	none (no result: STK33 kin inh, p53 PUMA act)
CNC[C@H]1OCCCC[C@H](C)Oc2ccc(NS(=O)(=O)c3cccs3)cc2C(=O)N([C@@H](C)CO)C[C@@H]1C	ID4 SMM active (no result: STK33 kin inh)
Cc1nnc(SCc2nc(N)nc(Nc3ccccc3)n2)s1	none
Cc1cc(C)c(C#N)c(SCC(=O)Nc2ccc(C(N)=O)cc2)n1	p53 PUMA act 105.3
O=C(CNC(=O)c1cn(-c2ccccc2)nc1-c1ccccc1)c1ccccc1	p53 PUMA act 121.2
COc1ccc(NC(=O)CCn2cnc3ccccc3c2=O)cc1OC	none
COC(=O)C(CC#Cc1ccc2c(c1)[C@]1(C(=O)N2)[C@H](C(=O)O)[C@H]2C(=O)O[C@H](c3ccccc3)[C@H](c3ccccc3)N2[C@@H]1c1ccc(O)cc1)C(=O)OC	none (no result: p53 PUMA act)
O=S(=O)(N[C@@H]1CCCN(Cc2ccc(OCCO)cc2)C1)c1ccc(Cl)cc1	ID4 SMM active (no result: p53 PUMA act)
COc1ccccc1NC(=O)c1c(NC(=O)c2ccco2)sc(C)c1C	p53 PUMA act 76
Cc1cc(C)c(C#N)c(SCC(=O)Nc2sc3c(c2C#N)CCC3)n1	none
COc1ccc(OCC(=O)Nc2ccc3oc(-c4cccc(Br)c4)nc3c2)cc1	none
COc1cc2c(cc1OC)CN(C(=O)CSc1n[nH]c(N)n1)CC2	ID4 SMM active
Cc1c(NC(=O)COc2ccc(Br)cc2)cccc1-c1nc2ncccc2o1	p53 PUMA act 54.2
O=c1c(O)c(-c2ccc(O)cc2)oc2cc(O)cc(O)c12	STK33 kin inh 33.5 (no result: ID4 SMM, p53 PUMA act)
COc1ccc(N(CC(=O)Nc2ccc(F)c(F)c2)S(C)(=O)=O)cc1Cl	none
COc1cc(C(=O)Nc2cccc(-c3nc4ncccc4o3)c2)cc(OC)c1OC	STK33 kin inh 30.4, p53 PUMA act inconclusive
CC(C)(C)c1cc(-c2csc(-c3ccno3)n2)cc(C(C)(C)C)c1O	none (no result: STK33 kin inh)
COC(=O)c1ccccc1NC(=O)CSc1ncnc2sc3c(c12)CCC(C)C3 (stereo not drawn)	none
